Shown are actives, neighbours in structure and some others; about 28% of the full set was active somewhere.
CYP2C19 inh: blocks human cytochrome P450 2C19; P33261; CYP2C19 Supersomes, luciferin-H EGE luminescence, 30 min; hit rate 21% among 96,000; inhibition, % at 5 µM;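 active = CYP2C19 inhibition above a set limit at 5 µM in the primary screen, cut at about 50% in these data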;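 also: plate controls were negative control wells for no effect and 2.5 mM tranylcypromine positive control for full effect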
hDAT+cocaine: changed human dopamine transporter uptake under cocaine IC80; Q01959; hit rate 1.3% among 110,000; B-score at 10 µM; LLC-PK1 hDAT cells, [14C]-dopamine uptake with cocaine IC80; actives deviate in either direction;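 active = Z score or B-score, a plate-position-corrected score, falls beyond the plate's 99.7% confidence bounds, in either direction; inactive = both scores lie inside the 99.7% bounds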;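 also: scored against the spread of the other compound wells on the same plate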
CYP2C9 activ: CYP2C9 (human) activation; hit rate 1.4% among 96,000; activation factor at 5 µM; recombinant CYP2C9, luciferin-H conversion, luminescence; stronger effect = higher value; factor 1 = untreated enzyme, 0 = blocked;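 active = activation factor of 2 or more for CYP2C9 at a 5 µM dose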;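 also: 0 = sulfaphenazole-blocked wells and 1 = vehicle-only wells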
Target sequence (P11712 whole entry, looked up): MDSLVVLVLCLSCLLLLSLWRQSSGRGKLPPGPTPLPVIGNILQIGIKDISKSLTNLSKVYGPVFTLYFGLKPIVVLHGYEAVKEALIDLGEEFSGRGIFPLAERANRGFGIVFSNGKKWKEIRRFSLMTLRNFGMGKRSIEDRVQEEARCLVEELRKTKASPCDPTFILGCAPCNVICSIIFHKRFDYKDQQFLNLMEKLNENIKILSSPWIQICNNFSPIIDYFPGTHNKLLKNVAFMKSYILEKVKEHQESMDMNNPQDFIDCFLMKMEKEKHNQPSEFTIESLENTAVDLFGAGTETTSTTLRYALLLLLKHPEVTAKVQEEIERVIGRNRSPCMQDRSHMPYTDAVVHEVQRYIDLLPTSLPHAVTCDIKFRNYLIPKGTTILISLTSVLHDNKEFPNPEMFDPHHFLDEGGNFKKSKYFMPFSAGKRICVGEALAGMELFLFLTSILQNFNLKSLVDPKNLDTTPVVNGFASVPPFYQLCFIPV
CYP2C19 act: cytochrome P450 2C19 (human) activation; P33261; recombinant CYP2C19, luciferin-H EGE luminescence; stronger effect = higher value; 0 = fully inhibited enzyme, 1 = untreated enzyme; activation factor at 5 µM; 96,000 tested, under 10 active; AID 1025;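 active = activation factor of at least 2 at 5 µM in the primary screen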;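 also: 0 = wells with 2.5 mM tranylcypromine and 1 = vehicle-only wells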
CYP2C9 inh: inhibitors of human CYP2C9 | hit rate 20% among 96,000 | CYP2C9 Supersomes, luciferin-H conversion, luminescence | AID 777 | inhibition, % at 5 µM | P11712;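 active = blocking of liver enzyme CYP2C9 beyond about 50% at 5 µM, limit read from the data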
D1 mod: allosteric modulators of human D1 dopamine receptor. P21728. HEK293 D1, CRE-luciferase, dopamine EC30 potentiation; actives deviate in either direction. B-score at 10 µM. hit rate 5.9% among 58,000;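 active = luminescence count or its row- and column-corrected plate score outside the 99.7% band of the plate's sample wells, on either side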
* = called active by the depositor; x = not tested or not shown.

SMILES	CYP2C19 inh	hDAT+cocaine	CYP2C9 activ	CYP2C19 act	CYP2C9 inh	D1 mod
CCCCCCSc1nc(O)c(C2OC(=O)c3c2ccc(OC)c3OC)c(=O)n1-c1ccccc1 (stereo not drawn)	10	0.59	0.6	0.9	39	x
COc1ccc(C)cc1NC(=O)NCCC1=CCCCC1	83*	0.46	1	0.2	2	-0.8
O=C(Nc1ccccc1N1CCOCC1)c1cnccn1	0	-0.28	1	1	-2	x
CCOCC(=O)Nc1nnc(SCCOC)s1	1	-0.27	0.5	1	51*	-0.023
COc1cc(CC(=O)NCCc2ccc(OCc3ccccc3)cc2)c([N+](=O)[O-])cc1OC	61*	0.066	0.5	0.4	49	x
O=C1c2ccccc2-c2ncnc3cccc1c23	x	x	x	x	x	13*
O=C(CN1CCOc2ccccc21)NCc1cccs1	60*	0.038	0.9	0.4	7	1.1
COc1ccccc1COC(=O)Nc1c(C)nn(C)c1Cl	34	-0.73	1.3	0.7	-29	x
CCCSc1nn2c(=O)c3ccccc3nc2s1	79*	-1.1	0.5	0.2	49	x
C/C(N)=C(/C#N)C(=O)COC(=O)CCSc1ccccc1	68*	0.41	0.6	0.3	36	-0.9
Cc1ccccc1OCCCCCNCCO	46	-0.43	0.8	0.5	20	x
O=C(Nc1nc(-c2ccccc2)cs1)c1cccs1	15	0.049	0.7	0.8	34	-0.21
O=C(Nc1ccccc1)c1ccc(Br)o1	x	0.53	x	x	x	x
Nc1c(C(=O)N2CCCCC2)sc(=S)n1-c1ccccc1	2	2.7*	1.1	1	-9	0.18
CCCCOc1ccc(CNC(=O)NS(=O)(=O)c2ccc(OCC(C)C)cc2)cc1	14	0.18	0.1	0.9	90*	x
CCCNC(=O)c1cccc(C(F)(F)F)c1	10	0.16	1	0.9	-1	x
CC(=O)c1c(C)oc(C)c1CSCc1ccc(C(=O)O)o1	3	x	1	1	2	-8.1*
Cc1ccccc1NC(=O)COC(=O)CN1C(=O)NC(C)(C)C1=O	22	-1.4	0.8	0.8	16	x
O=C1CCC(=O)N1CN(Cc1ccco1)CN1C(=O)CCC1=O	-12	-1.7	1.1	1.1	-8	x
O=C(Nc1nccs1)C1CCCN(S(=O)(=O)c2cccc3cccnc23)C1 (stereo not drawn)	45	-0.083	0.9	0.5	8	0.8
Cc1cnn(CCC(=O)NNC(=S)Nc2cccc(Cl)c2)c1	2	-0.29	1	1	0	x
Cc1ccc(C(=O)NC(C)(COc2nonc2C)COc2nonc2C)cc1	94*	0.28	0.3	0.1	72*	-1.8
O=C(O)CN(Cc1ccccc1)S(=O)(=O)c1ccc(F)cc1	-15	0.044	0.5	1.2	47	-0.69
CC1CN(C(=O)CSc2nc(-c3ccc(F)cc3)cs2)CC(C)O1 (stereo not drawn)	79*	-0.63	0.9	0.2	10	x
CCOc1ccccc1CN1C(=O)c2ccccc2C1C(=O)NC(C)CC (stereo not drawn)	-2	0.75	1	1	1	x
SMILES	CYP2C19 inh	hDAT+cocaine	CYP2C9 activ	CYP2C19 act	CYP2C9 inh	D1 mod
Cc1cccc(C)c1N(CC(=O)NN=C1CCCCCC1)S(C)(=O)=O	22	-0.029	0.8	0.8	17	x
Cc1ccc2c(c1)NC(=O)C(N1CCOCC1)(C(F)(F)F)O2 (stereo not drawn)	55*	-1.2	0.7	0.4	34	-1.4
Cc1ccc(-n2c(Cc3cccs3)nnc2SCC(=O)Nc2ccc(S(N)(=O)=O)cc2)cc1	63*	1.1	0.3	0.4	74*	-0.58
Cc1cc(C(=O)Nc2nnc(C(F)(F)F)s2)no1	18	-0.8	0.5	0.8	54*	-0.73
O=C(CSc1nc2ccccc2[nH]1)NCc1ccco1	20	0.074	0.9	0.8	10	x
COc1ccccc1NC(=O)CS(=O)(=O)c1cccc2nsnc12	40	-0.017	2.5*	0.6	-154	0.53
Cc1nc(SCc2ccccc2C)n[nH]1	49	0.44	0.8	0.5	17	-0.098
Cc1ccc(C)c(N=Nc2nc3ccccc3n2C)c1	66*	-1.4	0.7	0.3	32	x
COc1ccc(C(=O)Cc2cc(OC)c(OC)cc2[N+](=O)[O-])c(OC)c1	14	-0.15	1.4	0.9	-38	x
Cc1ccc2c(SCC(=O)NCc3ccco3)nc(-c3ccc(F)cc3)nc2c1	28	0.35	0.1	0.7	89*	-0.76
COC(=O)c1cccc(OC(N)=O)c1	18	-0.54	1.2	0.8	-25	-0.23
O=C(N/C=N/OCc1ccc(Cl)cc1Cl)NOCc1c(Cl)cccc1Cl	-15	-0.87	1.1	1.1	-12	x
Cc1ccc(SCc2[nH]nc3c2C(C(C)C)C(C#N)=C(N)O3)cc1 (stereo not drawn)	36	-0.083	0.5	0.6	52*	x
O=C(c1ccc(Cl)cc1)c1cnc(-c2ccc(Cl)cc2)s1	64*	-0.34	1.1	0.4	-6	x
O=C1C2ON(c3ccccc3)C(c3ccccc3F)C2C(=O)N1c1ccccc1 (stereo not drawn)	-7	-0.55	0.9	1.1	10	-0.33
COc1cc(CNc2cc(C)ccc2C)cc(OC)c1OC	98*	-1.7	0.2	0	82*	x
O=C(Nc1cccc(F)c1)c1ccc(S(=O)(=O)NCC2CCCO2)cc1 (stereo not drawn)	35	-0.03	0.4	0.7	56*	-0.38
CCC(C)Sc1nc2ccccc2n1CC(=O)O (stereo not drawn)	-16	0.091	0.1	1.2	88*	x
CC(C)Cc1nnc(NS(=O)(=O)Cc2ccccc2)s1	4	0.15	0.4	1	63*	x
CCC(CC)C(=O)Nc1cc(NC(=O)C(CC)CC)cc(C(=O)O)c1	-3	-0.32	1.1	1	-13	-0.13
CCOC(=O)c1ccc2nc(C(F)(F)F)[nH]c(=O)c2c1	-10	1.3	0.4	1.1	60*	0.44
C=CCn1c(COc2ccc(Cl)cc2)nnc1SCC(=O)N/N=C/c1cccc(O)c1	10	-0.93	0.7	0.9	29	x
COc1ccc(Nc2nc(N)nc(CN3CCC(Cc4ccccc4)CC3)n2)cc1	8	0.22	0.8	0.9	22	-3*
COc1ccc(C(CNC(=O)c2cc3ccccc3cc2OC)N2CCCC2)cc1 (stereo not drawn)	4	x	0.9	1	5	x
CCOC(=O)C1CCN(Cc2cn[nH]c2-c2ccccc2)CC1	29	0.64	1	0.7	0	0.0058
C/C(CC(=O)Nc1ccc(OCc2ccccc2)cc1)=N\NC(=O)C(=O)Nc1ccccc1C	-11	-0.18	0.8	1.1	20	x
COc1c(C)cccc1C(=O)Nc1ccc(N2CCN(S(C)(=O)=O)CC2)cc1	-1	-7.9*	1	1	-1	-0.0028
Cc1cccc(COCCN2CCN(S(=O)(=O)c3ccccc3)CCC2=O)c1	x	0.63	x	x	x	x
Cc1ccc(OCC(=O)OC2CCS(=O)(=O)C2)cc1 (stereo not drawn)	21	-0.58	1.1	0.8	-6	1.3
CCN1C(=O)/C(=C/N(C)c2ccccc2)OC1=S	79*	-0.52	0.5	0.2	53*	x
